Only some compounds are listed: those with a hit (about 2.5% of all), similar ones and a draw of the others.
MEKK3 PB1 HTS: raises or lowers MEK5 binding to the human MEKK3 PB1 domain; Q99759; bead-based flow cytometry, Alexa488-MEK5 binding to MEKK3; actives lie on both sides; 0 = blocked by unlabeled MEK5, 100 = vehicle; binding response (% of control), % at 10 µM; 290,000 compounds, 1.4% hits;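 active means binding response more than 3 SD above or below the average of its plate-row segment, actives on both sides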;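 further: Alexa488 bead fluorescence after subtracting the streptavidin-only scavenger bead signal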
MEKK2 WT-MEK5: raises or lowers MEK5 binding to wildtype human MEKK2 PB1 domain; Q9Y2U5; bead flow cytometry, Alexa488-MEK5 binding to MEKK2 WT; actives lie on both sides; binding response (% of control), % at 10 µM; 290,000 compounds, 1.1% hits; AID 1531; in the data active means binding response below about 67% or above about 130%
MEKK2 mut-MEK5: signal of MEK5 binding to mutant human MEKK2 PB1 domain; bead flow cytometry, Alexa488-MEK5 binding to MEKK2 mutant; percent response, % at 10 µM; 290,000 compounds, 0.35% hits; AID 1530; in the data active means percent response above about 24%, passing the limit was not always enough
UBC13 polyUb: inhibitors of human UBC13 polyubiquitin chain formation; P61088; TR-FRET; inhibition, % at 20 µM; 330,000 compounds, 0.47% hits; AID 485273; in the data active means inhibition above about 45%, passing the limit was not always enough
Target sequence (P61088 whole entry, looked up): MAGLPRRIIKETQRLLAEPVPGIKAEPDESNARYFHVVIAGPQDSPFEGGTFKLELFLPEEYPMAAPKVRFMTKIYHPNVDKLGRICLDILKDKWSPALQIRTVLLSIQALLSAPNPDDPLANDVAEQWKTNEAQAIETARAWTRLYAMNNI
Rce1 inhib: inhibitors of yeast Ras-converting enzyme; Q03530; yeast membranes, quenched prenylated peptide cleavage fluorescence; calls only; 290,000 compounds, 0.27% hits;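 active means fall in fluorescence gain of 50% or more versus controls, with final raw signal at or below 3038400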;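 further: plate controls were neutral control wells for no effect and wells lacking membranes for full effect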
Target sequence (Q03530 whole entry, looked up): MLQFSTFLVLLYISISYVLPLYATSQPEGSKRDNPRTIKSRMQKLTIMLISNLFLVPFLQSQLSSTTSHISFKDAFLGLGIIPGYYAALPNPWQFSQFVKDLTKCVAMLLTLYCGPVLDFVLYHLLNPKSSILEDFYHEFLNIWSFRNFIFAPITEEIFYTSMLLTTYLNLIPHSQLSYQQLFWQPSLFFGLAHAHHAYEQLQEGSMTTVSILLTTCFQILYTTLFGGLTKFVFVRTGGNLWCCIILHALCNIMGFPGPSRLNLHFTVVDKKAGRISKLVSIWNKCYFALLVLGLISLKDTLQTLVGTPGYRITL
MEKK2wt confirm: raises or lowers MEK5 binding to wildtype human MEKK2, retest; shares compounds with MEKK3 PB1 HTS; bead flow cytometry, Alexa488-MEK5 binding to MEKK2 WT; actives lie on both sides; binding response (% of control), % at 10 µM; 5,900 compounds, 2.4% hits; AID 1892; in the data active means binding response below about 16% or above about 210%; inactive means in between
MEKK2mut-MEK5: signal of MEK5 binding to mutant human MEKK2, retest; shares compounds with MEKK3 PB1 HTS; bead flow cytometry, Alexa488-MEK5 binding to MEKK2 mutant; percent response, % at 10 µM; 5,900 compounds, 2% hits; AID 1893; in the data active means percent response mostly above about 71%, no sharp cut-off; inactive means mostly below about 38%;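 further: higher means compound restores mutant binding toward wildtype level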
MEKK3-MEK5 inh: MEKK3-MEK5 PB1 inhibition, single concentration confirmation; shares compounds with MEKK3 PB1 HTS; bead flow cytometry, Alexa488-MEK5 binding to MEKK3; active compounds read low; binding response (% of control), % at 10 µM; 5,900 compounds, 1.8% hits;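 active means binding response below 72% of control, or above a set upper limit, though filed actives all read lower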;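 further: 100% = DMSO only wells and 0% = binding blocked by excess unlabeled MEK5; lower values mean stronger disruption of MEK5 binding to MEKK3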
* = called active by the depositor; i = inactive; nt = no result shown; [ ] = dose if it differs, or a comment.

SMILES	MEKK3 PB1 HTS	MEKK2 WT-MEK5	MEKK2 mut-MEK5	UBC13 polyUb	Rce1 inhib	MEKK2wt confirm	MEKK2mut-MEK5	MEKK3-MEK5 inh
CCOP(=O)(OCC)C(Nc1cccc(C(F)(F)F)c1)c1ccc(C)cc1 (configuration not stated)	66.0*[inhibitor]	103.0	0.0	12.5	i	103.0	2.0	108.0
Cc1cc(C)c2c(NC(=S)Nc3ccccc3)n[nH]c2n1	105.0	102.0	3.0	-4.6	i	nt	nt	nt
Clc1ccc(-c2nc(NCCCN3CCOCC3)c3ccccc3n2)cc1	103.0	126.0	5.0	18.0	i	nt	nt	nt
O=C(O)/C=C/c1ccc(S(=O)(=O)Nc2ccc(OCc3ccccc3)cc2)cc1	73.0*[inhibitor]	84.0	-22.0	3.1	i	92.0	-2.0	97.0
Cc1ccc(-c2csc(NC(=O)c3ccc4c(=O)n5c(nc4c3)CCCCC5)n2)cc1	102.0	102.0	14.0	-9.6	i	nt	nt	nt
Cc1ccc(OCC(=O)NCc2cccs2)c([N+](=O)[O-])n1	101.0	99.0	-2.0	1.5	i	nt	nt	nt
CC(=O)c1c(N2CCN(c3ccccc3)CC2)nc(=S)n(-c2ccccc2)c1C	82.0	23.0*[inhibitor]	11.0	10.2	i	93.0	-7.0	94.0
CN(C)CCCNC(=O)c1cc(C(=O)c2ccc(F)cc2)c[nH]1	101.0	99.0	-1.0	-6.8	i	nt	nt	nt
CCN(CC)CCCNC(=O)CCC(=O)NNc1nc2ccccc2c2nc(C)nn12	93.0	89.0	-15.0	-2.1	i	nt	nt	nt
CNC(=O)CSc1nnc(C(C)C)n1C	136.0*	122.0	5.0	-0.3	i	93.0	-6.0	96.0
CCOc1cccc(C(=O)Nc2ccccc2C(=O)N2CCOCC2)c1	104.0	100.0	-1.0	-1.9	i	nt	nt	nt
Cc1ccc(C(=O)NCCCNC(=O)Cc2ccc(Cl)cc2)cn1	nt	nt	nt	-6.2	i	nt	nt	nt
CCN(CC)CCCNC(CC(=O)Nc1cccc([N+](=O)[O-])c1)C(=O)O (configuration not stated)	94.0	99.0	0.0	2.5	i	nt	nt	nt
Cn1c(=O)c2c(SCCN3CCOCC3)nc(C3CCCC3)nc2n(C)c1=O	58.0*[inhibitor]	74.0	-4.0	7.5	i	104.0	-2.0	99.0
Cc1nc2c3ccccc3nc(NNC(=O)CCC(=O)NCCC(C)C)n2n1	130.0*	109.0	0.0	3.7	i	99.0	-5.0	101.0
O=c1[nH]c(SCc2ccc(Cl)cc2)nc2ccccc12	103.0	101.0	2.0	5.0	i	nt	nt	nt
Cc1ccc(S(=O)(=O)N2CCN(c3nc(CN4CCCC4)nc4sc(C)c(C)c34)CC2)cc1	nt	nt	nt	18.2	nt	nt	nt	nt
NC(=O)C1CCN(C(=O)NC2CC(=O)N(c3ccc4c(c3)OCCO4)C2)CC1 (configuration not stated)	nt	nt	nt	3.9	i	nt	nt	nt
Cc1cc(N2CCN(c3ccccc3)CC2)nc(NCc2ccccc2)n1	109.0	168.0*	18.0	24.2	nt	161.0	42.0	109.0
O=C(NC(NC(=S)Nc1ccccc1O)C(Cl)(Cl)Cl)c1ccco1 (configuration not stated)	116.0	101.0	0.0	-15.5	i	nt	nt	nt
OC(CN1CCN(c2ccccn2)CC1)Cn1c2ccc(Cl)cc2c2cc(Cl)ccc21 (configuration not stated)	111.0	137.0*	13.0	6.3	i	132.0	15.0	106.0
CCCCCn1c(=O)c(-c2nc3ccccc3c(=O)[nH]2)c(O)c2ccccc21	104.0	103.0	1.0	20.4	i	nt	nt	nt
O=C(Nc1cc(F)cc(F)c1)c1ccc(NCCc2ccccc2)c([N+](=O)[O-])c1	96.0	100.0	-1.0	-55.4	i	nt	nt	nt
COc1ccccc1NC(=S)N1CCOCC1	73.0*[inhibitor]	99.0	0.0	-6.2	i	100.0	1.0	104.0
CCO/C=C1\SC(=S)N(c2ccc(Cl)cc2)C1=O	108.0	104.0	1.0	-3.5	i	nt	nt	nt
SMILES	MEKK3 PB1 HTS	MEKK2 WT-MEK5	MEKK2 mut-MEK5	UBC13 polyUb	Rce1 inhib	MEKK2wt confirm	MEKK2mut-MEK5	MEKK3-MEK5 inh
CS(=O)(=O)N(CCCC(=O)N1CCCCCC1)c1cccc(Cl)c1	119.0	122.0	37.0*	-2.6	i	102.0	-3.0	100.0
O=S1(=O)CC(O)C(NCc2ccco2)C1 (configuration not stated)	75.0*[inhibitor]	81.0	-4.0	0.2	i	102.0	3.0	106.0
Cc1cc(C)n(-c2ccc(C(=O)NC(C)C)cc2)n1	-1.0*[inhibitor]	-5.0*[inhibitor]	-26.0	-14.2	i	98.0	-8.0	96.0
C=C1C2(C(=O)Nc3ccc(SC(F)F)cc3)CCC(C2)C1(C)C (configuration not stated)	98.0	107.0	8.0	14.2	i	nt	nt	nt
CN(C)CCCN1c2ccccc2Sc2ccccc21	104.0	106.0	8.0	16.9	i	nt	nt	nt
COc1ccc(NC(=O)C2=CN3CCS(=O)(=O)N=C3C=C2)c(OC)c1	nt	nt	nt	-1.1	nt	nt	nt	nt
CCN(CC)CCn1c(SCC(=O)Nc2cccc(OC)c2)nc2c(sc3ccccc32)c1=O	107.0	174.0*	2.0	13.4	i	163.0	34.0	106.0
CC1C(=O)C(C)C(c2cccs2)NC1c1cccs1 (configuration not stated)	127.0*	124.0	8.0	-11.4	i	130.0	11.0	104.0
Cn1ccnc1SCC(=O)Nc1ccc2c(c1)OC(F)(F)O2	100.0	99.0	-3.0	16.2	i	nt	nt	nt
Cc1ccc(N(CN2C(=O)NC(C)(C)C2=O)CN2C(=O)NC(C)(C)C2=O)cc1	2.0*[inhibitor]	2.0*[inhibitor]	-16.0	2.0	i	101.0	-4.0	99.0
COc1ccc(CN(C)CC(=O)Nc2cc(OC)c([N+](=O)[O-])cc2C)c(OC)c1	133.0*	106.0	0.0	-10.5	i	111.0	5.0	100.0
Cc1nnc(NC(=O)C2CC(=O)N(c3ccc4c(c3)OCCO4)C2)s1 (configuration not stated)	nt	nt	nt	-14.6	nt	nt	nt	nt
Cc1oc(-c2cccc(Cl)c2)nc1CN1CCC(C(=O)N2CCN(c3ccccc3F)CC2)CC1	106.0	140.0*	25.0	30.7	i	141.0	28.0	109.0
O=C(NCCCN1CCN(CCCNC(=O)c2cc([N+](=O)[O-])ccc2Cl)CC1)c1cc([N+](=O)[O-])ccc1Cl	91.0	206.0*	24.0	32.0	i	205.0	79.0*	105.0
O=C(NCCOc1ccccc1)C1CCC(=O)N(C2CCCCCC2)C1 (configuration not stated)	97.0	97.0	3.0	3.0	i	nt	nt	nt
Cc1ccc(CSCC(=O)N2CCN(c3ccccc3)CC2)cc1	131.0*	106.0	0.0	8.5	i	107.0	-1.0	107.0
